Test results reported in PubChem BioAssay AID1159580 (chemical genetic matrix, 2015).
Among all 5,500 compounds or so, about 2,000 (36%) were called active. About 18% were inconclusive and are not listed. No stated cut-off is given here; in the data, active means normalized growth mostly below about 0.91 (no sharp cut-off); inconclusive means no clear call, values can overlap the other calls; inactive means mostly above about 0.92. This is one part of the list.

Test: chemical genetic growth profiling, strain panel (AID 1159580);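 further: tested at 20 µM; growth read once vehicle control cultures reached saturation at 30 °C; 1 = growth at the plate median or of vehicle wells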
Conditions: growth OD

Measured: normalized growth

CC1(C)C=Cc2cc3ccc(=O)oc3cc2O1
inactive: S. cerevisiae deletion strains, locus YJR075W, strain HOC1, stronger effect = lower value 0.941 | S. cerevisiae deletion strains, locus YKL009W, strain mrt4, stronger effect = lower value 0.921 | S. cerevisiae deletion strains, locus YKL068W, stronger effect = lower value 0.966 | S. cerevisiae deletion strains, locus YKL085W, strain MDH1 (second series), stronger effect = lower value 0.973 | S. cerevisiae deletion strains, locus YKL085W, strain MDH1, stronger effect = lower value 0.973 | S. cerevisiae deletion strains, locus YKL160W, strain elf1, stronger effect = lower value 0.909 | S. cerevisiae deletion strains, locus YKR001C, strain vps1, stronger effect = lower value 0.907 | S. cerevisiae deletion strains, locus YKR026C, strain gcn3, stronger effect = lower value 0.942 | S. cerevisiae deletion strains, locus YLL026W, stronger effect = lower value 0.934 | S. cerevisiae deletion strains, locus YLL041C, strain sdh2, stronger effect = lower value 0.937 | S. cerevisiae deletion strains, locus YLR027C, strain aat2, stronger effect = lower value 0.942 | S. cerevisiae deletion strains, locus YLR039C, strain RIC1, stronger effect = lower value 0.91 | S. cerevisiae deletion strains, locus YLR058C, strain SHM2, stronger effect = lower value 0.965 | S. cerevisiae deletion strains, locus YLR102C, strain apc9, stronger effect = lower value 0.969 | S. cerevisiae deletion strains, locus YLR221C, strain rsa3, stronger effect = lower value 0.93 | S. cerevisiae deletion strains, locus YLR268W, strain sec22, stronger effect = lower value 0.985 | S. cerevisiae deletion strains, locus YLR320W, strain mms22, stronger effect = lower value 0.891 | S. cerevisiae deletion strains, locus YLR330W, strain CHS5, stronger effect = lower value 0.984 | S. cerevisiae deletion strains, locus YLR342W, strain FKS1 (second series), stronger effect = lower value 0.87 | S. cerevisiae deletion strains, locus YLR357W, strain rsc2, stronger effect = lower value 0.979 | S. cerevisiae deletion strains, locus YLR384C, strain iki3, stronger effect = lower value 0.948 | S. cerevisiae deletion strains, locus YLR418C, strain cdc73, stronger effect = lower value 0.851 | S. cerevisiae deletion strains, locus YML016C, strain PPZ1, stronger effect = lower value 0.986 | S. cerevisiae deletion strains, locus YML032C, strain rad52, stronger effect = lower value 0.923 | S. cerevisiae deletion strains, locus YML124C, strain tub3, stronger effect = lower value 0.96 | S. cerevisiae deletion strains, locus YMR058W, strain fet3, stronger effect = lower value 0.925 | S. cerevisiae deletion strains, locus YMR078C, strain ctf18, stronger effect = lower value 0.95 | S. cerevisiae deletion strains, locus YMR125W, strain sto1, stronger effect = lower value 0.999 | S. cerevisiae deletion strains, locus YMR205C, strain PFK2, stronger effect = lower value 0.923 | S. cerevisiae deletion strains, locus YMR223W, strain ubp8, stronger effect = lower value 0.908 | S. cerevisiae deletion strains, locus YMR231W, strain pep5, stronger effect = lower value 0.976 | S. cerevisiae deletion strains, locus YMR263W, strain SAP30, stronger effect = lower value 0.977 | S. cerevisiae deletion strains, locus YMR307W, strain GAS1, stronger effect = lower value 1.06 | S. cerevisiae deletion strains, locus YNL067W, strain RPL9B, stronger effect = lower value 0.957 | S. cerevisiae deletion strains, locus YNL128W, strain TEP1, stronger effect = lower value 1 | S. cerevisiae deletion strains, locus YNL183C, strain NPR1, stronger effect = lower value 0.843 | S. cerevisiae deletion strains, locus YNL233W, strain BNI4, stronger effect = lower value 0.941 | S. cerevisiae deletion strains, locus YNL248C, strain rpa49, stronger effect = lower value 0.916 | S. cerevisiae deletion strains, locus YNL250W, strain rad50, stronger effect = lower value 0.965 | S. cerevisiae deletion strains, locus YNL271C, strain bni1, stronger effect = lower value 0.958 | S. cerevisiae deletion strains, locus YNL298W, strain CLA4, stronger effect = lower value 0.97 | S. cerevisiae deletion strains, locus YNL307C, strain MCK1, stronger effect = lower value 0.943 | S. cerevisiae deletion strains, locus YNL322C, strain KRE1 (second series), stronger effect = lower value 0.917 | S. cerevisiae deletion strains, locus YNR049C, strain mso1, stronger effect = lower value 0.925 | S. cerevisiae deletion strains, locus YNR052C, strain pop2, stronger effect = lower value 0.971 | S. cerevisiae deletion strains, locus YOL006C, strain TOP1, stronger effect = lower value 0.75 | S. cerevisiae deletion strains, locus YOL012C, strain htz1 0.855 | S. cerevisiae deletion strains, locus YOL147C, strain pex11, stronger effect = lower value 0.964 | S. cerevisiae deletion strains, locus YOR001W, strain rrp6, stronger effect = lower value 0.895 | S. cerevisiae deletion strains, locus YOR061W, strain CKA2, stronger effect = lower value 1 | S. cerevisiae deletion strains, locus YOR069W, strain VPS5, stronger effect = lower value 0.99 | S. cerevisiae deletion strains, locus YOR070C, strain gyp1, stronger effect = lower value 0.981 | S. cerevisiae deletion strains, locus YOR080W, strain dia2, stronger effect = lower value 0.964 | S. cerevisiae deletion strains, locus YOR136W, strain idh2, stronger effect = lower value 0.968 | S. cerevisiae deletion strains, locus YOR144C, strain elg1, stronger effect = lower value 0.972 | S. cerevisiae deletion strains, locus YOR184W, strain ser1, stronger effect = lower value 0.892 | S. cerevisiae deletion strains, locus YOR265W, strain rbl2, stronger effect = lower value 0.935 | S. cerevisiae deletion strains, locus YOR316C, strain cot1, stronger effect = lower value 0.978 | S. cerevisiae deletion strains, locus YPL055C, strain LGE1, stronger effect = lower value 0.951 | S. cerevisiae deletion strains, locus YPL240C, strain hsp82, stronger effect = lower value 0.936 | S. cerevisiae deletion strains, locus YPR119W, strain clb2, stronger effect = lower value 0.953 | S. cerevisiae deletion strains, locus YPR141C, strain kar3, stronger effect = lower value 0.957 | S. cerevisiae deletion strains, locus YPR163C, strain tif3, stronger effect = lower value 0.983 | S. cerevisiae deletion strains, locus YPR167C, strain met16, stronger effect = lower value 0.948 | S. cerevisiae deletion strains, strain wtn01, stronger effect = lower value 0.927 | S. cerevisiae strains, strain wild type, stronger effect = lower value 0.974
active: S. cerevisiae deletion strains, locus YJR066W, strain TOR1, stronger effect = lower value 0.793 | S. cerevisiae deletion strains, locus YKR091W, strain srl3, stronger effect = lower value 0.924 | S. cerevisiae deletion strains, locus YLL001W, strain dnm1, stronger effect = lower value 0.876 | S. cerevisiae deletion strains, locus YLR113W, strain HOG1, stronger effect = lower value 0.729 | S. cerevisiae deletion strains, locus YLR258W, strain gsy2, stronger effect = lower value 0.895 | S. cerevisiae deletion strains, locus YLR262C, strain YPT6 (second series), stronger effect = lower value 0.815 | S. cerevisiae deletion strains, locus YLR342W, strain FKS1, stronger effect = lower value 0.909 | S. cerevisiae deletion strains, locus YLR370C, strain arc18, stronger effect = lower value 0.873 | S. cerevisiae deletion strains, locus YLR371W, strain rom2, stronger effect = lower value 0.906 | S. cerevisiae deletion strains, locus YML120C, strain ndi1, stronger effect = lower value 0.85 | S. cerevisiae deletion strains, locus YMR129W, stronger effect = lower value 0.923 | S. cerevisiae deletion strains, locus YNL071W, strain lat1, stronger effect = lower value 0.863 | S. cerevisiae deletion strains, locus YNL209W, strain ssb2, stronger effect = lower value 0.923 | S. cerevisiae deletion strains, locus YOR083W, strain WHI5, stronger effect = lower value 0.844 | S. cerevisiae deletion strains, locus YOR106W, strain vam3, stronger effect = lower value 0.821 | S. cerevisiae deletion strains, locus YOR231W, strain MKK1, stronger effect = lower value 0.857 | S. cerevisiae deletion strains, locus YOR270C, strain vph1, stronger effect = lower value 0.731 | S. cerevisiae deletion strains, locus YOR290C, strain snf2, stronger effect = lower value 0.783 | S. cerevisiae deletion strains, locus YPL051W, strain arl3, stronger effect = lower value 0.906 | S. cerevisiae deletion strains, locus YPL078C, strain atp4, stronger effect = lower value 0.82 | S. cerevisiae deletion strains, locus YPL106C, strain sse1, stronger effect = lower value 0.843 | S. cerevisiae deletion strains, locus YPL256C, strain CLN2, stronger effect = lower value 0.776
